# Sampled rows, rich in hits. Any-hit rate of the full collection: about 3%.
# esBAF inh: inhibitors of esBAF chromatin remodeling in mouse ES cells | Bmi1-luciferase knock-in reporter, 24 h; 100% = twice the neutral-well signal | reporter increase, % at 12.5 µM | 350,000 tested, 2% active; in the data active = activation above about 40%; inconclusive = no clear call, values can overlap the other calls;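 note: 0% = median of the plate's neutral control wells and 100% = double that signal; a rise in the Bmi1 reporter signal indicates esBAF inhibition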
# MITF TRPM1 HTS: activators of MITF-driven TRPM1 promoter activity in SK-MEL-5 cells. AID 588334. activation, % at 12.5 µM. SK-MEL-5 TRPM1-promoter luciferase, 24 h; % of positive control, neutral wells = 0. 300,000 tested, 0.75% active;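 active = mean activation of at least 80% with every replicate also reaching 80%; inconclusive = mean reaches 80% but some replicate falls short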;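 note: 0% = neutral control wells and 100% = parthenolide positive control wells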
# Wnt bcat act: activates Wnt/beta-catenin signaling in a reporter cell assay; activator, plate reader; 300,000 tested, 1.2% active; activation, % at 9.35 µM; AID 743398; in the data active = activation above about 30%, passing the limit was not always enough; inconclusive = no clear call, values can overlap the other calls;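 note: 0% = neutral control wells and 100% = positive control wells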
# Statin myotox sup: suppression of simvastatin myotoxicity; C2C12 myotubes + simvastatin, ATP luminescence, 48 h; scaled: DMSO 0, geranylgeraniol control 100; rescue of ATP level, % at 7.49 µM; 330,000 tested, 0.78% active;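 active = mean ATP rescue above about 67%, or every replicate alone reaching that limit, limit read from the data, passing the limit was not always enough; inconclusive = no clear call, values can overlap the other calls; inactive = mean under the limit and some replicate under it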;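 note: myotubes were challenged with 10 µM simvastatin during compound exposure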
# The depositor's hits bear a star; ? = inconclusive; / = not tested or not shown.
SMILES,esBAF inh,MITF TRPM1 HTS,Wnt bcat act,Statin myotox sup
O=C(Nc1cccc([N+](=O)[O-])c1)c1cc2ccccc2cc1O,/,-54,-14,/
N#CCC(=O)Nc1ccc(C(=O)OCC(=O)c2ccc3c(c2)OCO3)cc1,47*,69,39*,8
O=C1COc2ccc(OCc3ccc(F)cc3)cc21,22,90*,/,6
C=CCn1c(=O)c(C(=O)Nc2cc(C)ccn2)c(O)c2ccccc21,3,8,1,4
O=C(NN1C(=O)c2ccccc2C1=O)C1CCCCC1,-6,-10,/,100*
C[C@H](CO)N1C[C@H](C)[C@H](CN(C)Cc2ccc(C(=O)Nc3ccccc3N)cc2)Oc2ccc(NC(=O)Cn3cnnn3)cc2C1=O,-2,/,/,100*
Cc1cc(C)c2c(c1)/C(=N/NS(=O)(=O)c1ccccc1)CCC2,8,-9,/,136*
CSc1cccc2sc(NC(=O)C3=COCCO3)nc12,57*,68,6,1
C[C@H](CO)N1C[C@H](C)[C@H](CN(C)S(C)(=O)=O)OCCCC[C@H](C)Oc2ccc(NC(=O)c3ccccc3)cc2C1=O,2,/,/,-23
CC(=O)c1cccc(NC(=S)NC(=O)c2ccc(Cl)cc2)c1,/,97*,18,/
CCCn1c(-c2ccc[nH]c2=O)nc2cc(C)c(C)cc21,/,30,62*,/
C[C@H]1CN([C@@H](C)CO)C(=O)Cc2cc(NS(=O)(=O)c3ccc(F)cc3)ccc2O[C@@H]1CN(C)Cc1ccc2c(c1)OCO2,6,/,/,124*
CCOc1ccc(N2C(=O)CSC23CCCCC3)cc1,-6,18,/,96*
CCOC(=O)C1=C(CP(=O)(c2ccccc2)c2ccccc2)NC(=O)NC1c1ccc(Cl)cc1 (centres undefined),0,-6,-6,8
CNC[C@H]1OCCCC[C@@H](C)Oc2ccc(NC(=O)CCC(F)(F)F)cc2C(=O)N([C@@H](C)CO)C[C@@H]1C,1,/,/,-23
CC(=O)c1cccc(NC(=O)Nc2ccccc2)c1,22,39,7,-1
CCNC(=O)[C@@H]1[C@@H](CO)[C@@H]2Cn3c(ccc(C4=CCCC4)c3=O)[C@@H]2N1C(=O)CC1CC1,-1,/,/,-5
Cc1ccc(-c2cnc3c(c2)C(=O)N([C@@H](C)CO)C[C@H](C)[C@@H](CN(C)C(=O)c2cccnc2)O3)cc1,-1,/,/,7
Cc1ccc(NC(=S)NCCc2ccccc2)nc1,/,84*,8,/
Cc1ccc(S(=O)(=O)Nc2ccc3c(c2)C(=O)N([C@@H](C)CO)C[C@H](C)[C@@H](CN(C)C(=O)Nc2ccc(C(F)(F)F)cc2)OCCCC[C@H](C)O3)cc1,-2,/,/,/
COc1cccc(CNC(=O)C[C@H]2CC[C@H](NC(=O)C3CCOCC3)[C@H](CO)O2)c1,-2,/,/,-1
C[C@@H]1CCCCO[C@@H](CN(C)S(=O)(=O)c2ccc(F)cc2)[C@@H](C)CN([C@H](C)CO)C(=O)c2cc(NC(=O)CCCN(C)C)ccc2O1,1,/,/,/
O=C(Nc1ccc(-c2noc(CCc3ccccc3)n2)cc1)c1cccnc1,49*,3,/,-19
CC(=O)c1sc(-c2ccccc2)cc1N,/,/,16,/
Cc1ccnc(NCc2cc(C)ccc2O)c1,56*,/,-1,3
SMILES,esBAF inh,MITF TRPM1 HTS,Wnt bcat act,Statin myotox sup
COCCNC(=O)C[C@@H]1C[C@@H]2c3cc(NS(C)(=O)=O)ccc3O[C@@H]2[C@H](CO)O1,-2,/,/,-8
COc1ccc(S(=O)(=O)N(C)C[C@H]2Oc3ccc(NS(=O)(=O)c4cn(C)cn4)cc3CC(=O)N([C@H](C)CO)C[C@@H]2C)cc1,2,/,/,22
Cn1cccc1-c1cc(C(=O)N/N=C/c2ccccc2Cl)[nH]n1,55*,86*,10,7
Cc1cc(C)nc(N/N=C/c2cc3c(cc2[N+](=O)[O-])OCO3)n1,/,-10,56*,/
C[C@@H]1CN([C@@H](C)CO)C(=O)c2cccc(NC(=O)c3nc4ccccc4s3)c2O[C@@H]1CN(C)S(=O)(=O)c1cccs1,-1,/,/,/
O=C(Nc1ccccc1)c1cc2ccccc2o1,-8,-8,35*,-20
O=C(Nc1ccncc1)Nc1cccc(Cl)c1Cl,10,-16,5,5
CO[C@H]1CN(C)C(=O)c2cc(NC(C)=O)ccc2OC[C@H](C)N(CC2CC2)C[C@H]1C,7,/,/,3
Cc1ccc2c(c1)sc1nc(=O)n(-c3ccc(Cl)c(Cl)c3)c(=O)n12,3,12,-2,-2
O=C(C[C@@H]1CC[C@@H](NS(=O)(=O)c2ccccc2)[C@@H](CO)O1)N1CCc2ccccc2C1,-6,/,/,1

# Assay outcomes from PubChem.
